Drawing on PubChem BioAssay (EPA / NIEHS), this text covers outcome for 40 molecules.

Each structure is given as a SMILES string. Records with an inconclusive call do not appear. Calls of active or inactive are those of the source. Rule for the calls: active = hit-call score of the fitted dose curve at least 0.9, where 1 is the maximum; inconclusive = response in the unintended direction; inactive = score below 0.9.

human Vitamin D Receptor (VDR), VDR (gene 7421), sequence (P11473 whole entry, looked up, the tested form may be a part): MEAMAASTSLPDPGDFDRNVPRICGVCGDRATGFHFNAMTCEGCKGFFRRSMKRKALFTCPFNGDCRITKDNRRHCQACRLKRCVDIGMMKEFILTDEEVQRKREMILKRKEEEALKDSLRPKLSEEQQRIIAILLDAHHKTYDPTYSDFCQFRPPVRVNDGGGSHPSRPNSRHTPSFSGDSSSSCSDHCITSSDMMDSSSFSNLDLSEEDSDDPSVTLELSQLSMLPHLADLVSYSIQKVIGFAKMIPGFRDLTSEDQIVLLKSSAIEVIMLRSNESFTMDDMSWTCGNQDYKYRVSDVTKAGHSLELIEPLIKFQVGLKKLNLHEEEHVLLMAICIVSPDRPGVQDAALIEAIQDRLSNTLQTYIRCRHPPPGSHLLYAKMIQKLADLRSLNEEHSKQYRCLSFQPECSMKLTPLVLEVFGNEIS

The target of this assay is human Vitamin D Receptor (VDR), VDR (gene 7421) (UniProt P11473). Nature of the assay: ATG_VDR_TRANS: Attagene TRANS-FACTORIAL HepG2 Assay for human Vitamin D Receptor (VDR) (AID 2283022). The method, boiled down:
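HepG2 cells were transiently transfected with multiple GAL4-UAS reporter units, so signal reflects exogenous chimeric receptor-Gal4 activity. After 24 h compound exposure, reporter mRNA was measured by RT-PCR, fluorescent labelling and capillary electrophoresis, fitted for gain of signal versus DMSO.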
Take `COCCOC(=O)c1ccccc1C(=O)OCCOC`: the outcome was inactive. As for `O=C(O)CCCCCCCCC(=O)O`, the molecule was classed as inactive. Take `BrCc1cccc(Oc2ccccc2)c1`: the result was inactive. In the case of `Nc1c(S(=O)(=O)O)cc(Br)c2c1C(=O)c1ccccc1C2=O`, the result was inactive. Regarding `O=C(O)CNc1ccccc1`, the result was inactive. `CCCSc1ccc2nc(NC(=O)OC)[nH]c2c1`: the molecule was called inactive. The same measure for `CC(C)Nc1nc(N)nc(Cl)n1`: “inactive”; for `O=[N+]([O-])c1cccc(Cl)c1`: “inactive”. On to `CC1=NN(c2ccc(S(=O)(=O)O)cc2)C(=O)C1`, for which the call was inactive. Take `Cc1c(Cl)cccc1[N+](=O)[O-]`: the result was inactive. For the molecule `CC(C)C(OC(=O)c1ccccc1)C(C)(C)COC(=O)c1ccccc1` (stereo not given), the outcome was inactive. In the case of `CCCCC(CC)C(=O)OC(C)C` (stereo not given), the outcome was inactive. `CCOC(=O)CCc1ccccc1`: the call was inactive.

Regarding `Cc1ccc(OC(=O)c2ccccc2O)cc1`, the result was inactive. In the case of `O=[N+]([O-])c1ccc(O)cc1C(F)(F)F`, the call was inactive. In the case of `ON=C1CCCCC1`, the result was inactive. In the case of `CCCC(C)C(O)CC` (stereo not given), the molecule was called inactive. `COC(=O)C=C(C)CCC=C(C)C`: the outcome was inactive.

For `CCCCC1(COC(=O)CCC(=O)O)C(=O)N(c2ccccc2)N(c2ccccc2)C1=O`, the outcome was inactive. In the case of `C=C(C)C1CC=C(C)C(=O)C1` (stereo not given), the call was inactive. For the molecule `CS(C)=O`, the molecule was called inactive. In the case of `CCCCC(CC)COC(=O)c1ccc(O)cc1` (stereo not given), the outcome was inactive.

Take `O=C1CCCC=CCCCCCCCCCC1`: the molecule was classed as inactive. For `OCC#CCO`, the molecule was called inactive. In the case of `COc1ccc(CCO)cc1`, the molecule was called inactive.

For `COc1ccccc1N=Nc1c(S(=O)(=O)O)cc2cc(S(=O)(=O)O)cc(NC(C)=O)c2c1O`, the outcome was inactive.

For `CCOC(=O)CC(C)O` (stereo not given), the result was inactive. For the molecule `OCC(O)c1ccccc1` (stereo not given), the molecule was called inactive.

As to `CCCCC(CC)COC(C)=O` (stereo not given), the result was inactive. Under `Cc1ccc(C)o1` stands “inactive”. `CCCC(=O)c1ccccc1`: the molecule was classed as inactive. In the case of `COc1cc(C(C)C)ccc1C`, the molecule was classed as inactive. Regarding `CCOC(=O)C1OC1c1ccccc1` (stereo not given), the call was inactive. Take `CCOC(=O)c1ccc(N)cc1`: the molecule was classed as inactive. As for `CN1C(=O)c2ccccc2C1=O`, the molecule was called inactive. Consider `CCCC(=O)OC(C)(C)Cc1ccccc1`, for which the outcome was inactive. For the molecule `Cc1ccc(N)c(S(=O)(=O)O)c1`, the molecule was called inactive.

In the case of `CC(C)(CO)[C@@H](O)C(=O)NCCC(=O)O`, the molecule was classed as inactive. `NCCNc1cccc2ccccc12`: the outcome was inactive. Under `CCCCCCCCCC(C)C=O` (stereo not given) stands “inactive”.
